# ± gives the standard deviation of the averaged measurements. The full ranking holds about 25,000 sequences; the median of “ln(normalized median fluorescence intensity)” is about 8.6, and the highest 2% start at about 10. The entries come from a sample that favours the highest values as a whole.
# Test system: PfAP2-EXP AP2 domain (GST-tagged)
# Experiment: gcPBM binding intensity (ln(normalized median fluorescence intensity)); higher = stronger DNA binding
# Procedure, shortened: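 GST-tagged P. falciparum DNA-binding domains produced in E. coli were incubated for 1 h on an Agilent 4 × 180k array of primer-extended double-stranded 36-bp intergenic genomic probes with negative controls. Binding intensity is the highest Masliner-normalised natural-log median intensity across replicate spots of either probe orientation, with bound protein detected by Alexa488 anti-GST antibody at 488 nm.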
row,Sequence,gcPBM binding intensity (ln)
1,AAATAAAAACATAACAGTACAGTTAACATTTTTATA [XGTACX_site3479],8.29 ± 0.35
2,GTTTGGTGGTGTTTTGGTACGTACGGGGGTGTATGT [XGTACX_site1211],9.66 ± 0.2
3,ATATTAAACAAACACACACACATATATATATATATA [CACACA_site3383],10.2 ± 0.26
4,TGTTTTATTATTTATAGTACATAAAAAAATATTGTA [XGTACX_site8963],8.25 ± 0.24
5,AAATATATAAAATATACACACAGTAATATATATATA [CACACA_site1385],9.52 ± 0.35
6,CTTGAAAGATTTTATTGTACTCATAAGATACATTTC [XGTACX_site3178],8.31 ± 0.36
7,TATTTTTTTTTTATATGTACATAATTTCAAATAAAT [XGTACX_site7747],8.62 ± 0.48
8,GATTATATTATATATTAAATATAAATATGTATTATA [TGCATGCA_negctrl_site66],8.04 ± 0.42
9,TATATATTTATATATGCATGTACATTTTTATTTATT [TGCATGCA_site1048],8.82 ± 0.25
10,AACGCACATATATTTATGTATATATATATATATATA [GTGCAC_negctrl_site478],10.2 ± 0.31
11,TTCAAATTGTTTATATGTACTTATAAAAATTGTCTG [XGTACX_site977],8.35 ± 0.42
12,TAATTATATGTATACACACACATACATTTACATAAC [CACACA_site3238],8.66 ± 0.52
13,ATATATTTATTATTAGGTACACATATATATATATAT [XGTACX_site5045],10.2 ± 0.54
14,AAACATATAAACATATGTACATATAAACATATATAC [XGTACX_site5026],8.64 ± 0.33
15,AAAAAAAAATTAAAATGTACACATAAAAAAAAAAAA [XGTACX_site794],8.64 ± 0.42
16,AATGAATAATTATTTTGTACATAATATTATATTTAT [XGTACX_site5350],8.34 ± 0.36
17,TAAAGAAATAAATACATACACACATATATATATATA [CACACA_site3363],10.2 ± 0.5
18,ATATATATATATATATGGTAAAGTAAAAGGAAATAC [XGTACX_negctrl_site45],10.3 ± 0.3
19,TAAAAAATAAGATATACACACATATATTTATTTATA [CACACA_site7158],8.09 ± 0.52
20,TGAATATTTCTATATACACACATATAAATATAAATA [CACACA_site7593],8.26 ± 0.36
21,TGAATAAATCAAAGCACACATACACCCACATATATA [CACACA_site286],8.78 ± 0.49
22,CACAGACACCCATACACACACATACCCATATATATA [CACACA_site5023],8.79 ± 0.32
23,TTATTCATACAATATCGTACATATATATATATATAT [XGTACX_site1185],10.2 ± 0.33
24,ACACATATATAAATATGTACATATATATATATACAT [XGTACX_site1595],8.61 ± 0.23
25,TTAAAAGAAAATAGGTGTACACATAATATATACATA [XGTACX_site7697],8.92 ± 0.057

row,Sequence,gcPBM binding intensity (ln)
1,AAAAATAAAGGGTGTGCACACAAAAATATATATATA [CACACA_site1727],9.805 ± 0.078
2,GTTATATGTTATATATATATATATATATATATATAT [TGCATGCA_negctrl_site428],10.2 ± 0.65
3,TATATATAATTATAAGAACACACATATATATATATA [CACACA_site8786],10.2 ± 0.18
4,TAAGGTAGTTCTGTATCACACACATATATATATATA [CACACA_site8693],10.1 ± 0.26
5,AACTTTTAGAAGAACACACACATATAGATTATGACC [CACACA_site6256],8.8 ± 0.26
6,TATATACTCAAACACACACACACATACACAGACATA [CACACA_site5025],8.77 ± 0.57
7,TTTAATATATATATGTGTACATATAAATTATATATA [XGTACX_site8511],8.2 ± 0.23
8,AGAAGGATATTATGAAGTACACATATTGTATATGGT [XGTACX_site7503],8.47 ± 0.35
9,TATATATGTTTTTATGTACACACTTTTAACCTAAGA [CACACA_site1149],8.71 ± 0.36
10,GGATATAACAAACACACACACACATATATATATATT [CACACA_site4141],8.59 ± 0.19
11,TTAATAAACCTTAGATGTACAGTTATATATAAAATA [XGTACX_site6681],8.54 ± 0.52
12,CTCATCCTTACATACACACACATATATATATATATA [CACACA_site103],10.2 ± 0.29
13,TATTTAAAACTATACACATGCATTATATAAAGATAT [TGCATGCA_site702],8.79 ± 0.4
14,AAAAAAAAAAAAAAAAGTACAAAAAAAAAAAAAAAA [XGTACX_site4549],8.26 ± 0.057
15,TTTTTTTTTTTCGGGGGTACTAATATATTATTAATA [XGTACX_site7809],10.4 ± 0.34
16,GTGTGTTGTATATACTGTACATACTTTATATATAGT [XGTACX_site1876],8.63
17,ATATAAATAATATAAATACACACTAAAAAAAATATA [CACACA_site542],8.72 ± 0.51
18,CATATATAATAATATTGTACATATATAATAATAATA [XGTACX_site3338],8.4 ± 0.35
19,ATAATAAAAATATATACATGCATTATTATATATATA [TGCATGCA_site799],8.97 ± 0.16
20,AACTTACTCTTTACAAGTACGTAAAAGAAATAGAAA [XGTACX_site1782],8.51 ± 0.41
21,AGGTGCAAAAATAAAACATGCAAAAATAAAAATGAA [TGCATGCA_site502],9.15 ± 0.44
22,ATATATATATATATATGTACATATTTTATAACTGTA [XGTACX_site5395],10.2 ± 0.33
23,AATGGATGGTCCAAATGTACATATATATATATATAT [XGTACX_site4800],10.1 ± 0.41
24,AATACATACATATATACATGCATACATATAAATATA [TGCATGCA_site674],8.64 ± 0.35
25,CCACTATATAAAATCACACATTTATATTATACATAT [CACACA_site4570],8.43 ± 0.4

row,Sequence,gcPBM binding intensity (ln)
1,ATAAAAAAAAGAAAAACACACACATATATATATATA [CACACA_site8243],10.2 ± 0.16
2,ATATTTTGTTATGAAACACACACATATATATATATA [CACACA_site9216],10.1 ± 0.16
3,AGCCTCGGGGTCATATATATATATATATATATATAT [CACACA_negctrl_site512],10.2 ± 0.53
4,AAGTATAACCTTTATAATAATGACATGACCGATTTT [CACACA_negctrl_site395],8.26 ± 0.34
5,TATATATAAATATTCAGTACATAGTGCTATTAAGTG [XGTACX_site1979],8.605 ± 0.064
6,TAATTTAAAATATATAGTACACACGTGAACACAAAT [XGTACX_site792],8.89 ± 0.45
7,AAAAAAAAAAAATACACACACACATATATATATATA [CACACA_site731],10.2 ± 0.18
8,AAGGTAAAATATAAGTGTACTTTTTCTTAATCTTCG [XGTACX_site514],8.31 ± 0.15
9,CCCCCCGTGTTATATACACACATAATCAAATAAAAT [CACACA_site4111],10.9 ± 0.078
10,TACTTTCAAAAGATCACACATATATATATATATATA [CACACA_site5630],10.39 ± 0.085
11,GCACAACATATATTATCACACACATATATATATATA [CACACA_site8619],10.3 ± 0.18
12,AAAAATAAAAAATATAAAAATATAAAAATATAAAAA [XGTACX_negctrl_site51],8.32 ± 0.38
13,TTTTAAACAGGACACACACACATATAGATTTATATA [CACACA_site6560],8.69 ± 0.4
14,TTTATGTGTATTAAGTGTACACATATAGTGTATTTT [XGTACX_site999],8.42 ± 0.31
15,GATTATTTTATAAGTACACACATTTATATATAATAA [CACACA_site2573],8.41 ± 0.33
16,TATATATATATATATATATATATTTTTATTATATAT [XGTACX_negctrl_site89],10.2 ± 0.52
17,TATGTAATGTTTACAACACACAAATTATAAATACAA [CACACA_site1771],8.38 ± 0.4
18,ATATATATATATGTATGTACGTATGTATGTATGAAT [XGTACX_site4857],9.91 ± 0.29
19,TATATACATGCATATACACACATATATTTATTTATA [CACACA_site6327],8.7 ± 0.33
20,TATATAAACACGTACACACACATATAGGTATTTATA [CACACA_site7615],8.71 ± 0.49
21,GGTATACTCAAGTATACACACATATATATATATATA [CACACA_site5746],10.2 ± 0.45
22,ATATATATATATATATGTACATATGTTAATCTGCAT [XGTACX_site1068],10.2 ± 0.31
23,AAAAAAAAAATATATATATATATATATATATATATA [GTGCAC_negctrl_site467],9.95 ± 0.53
24,GTAAATATATAAACATGTACATATATAAATATATAA [XGTACX_site7262],8.51 ± 0.33
25,TTACTACTATATTATACACACATATATTTATTTATA [CACACA_site7274],8.7 ± 0.4

row,Sequence,gcPBM binding intensity (ln)
1,TAATTTTTATGAAGAAGTACAAAATCTACTATCATA [XGTACX_site4985],7.99 ± 0.38
2,CCTAAATAAATGGACACACACATATTTATATTTATA [CACACA_site6789],8.46 ± 0.45
3,AGAAACCTTGTTAGTTAGCATATATATATATATATA [CACACA_negctrl_site372],10.2 ± 0.49
4,ATATATTTACTTAATACACACAAAAAAAAAAAAAAA [CACACA_site3657],8.21 ± 0.52
5,ACATTTTTTTCATATCGTACATATTATAATATTTTC [XGTACX_site6524],8.9 ± 0.39
6,ATGTAGGTTAATTATTGTACGTAGGGGGTGTATATT [XGTACX_site3973],10.2 ± 0.48
7,ATATAGAATGTTTACACACGCAATAAATATATATAT [CACACA_site217],9.27 ± 0.13
8,AAAAAATAAATAAATACACACAAATATATATATATA [CACACA_site2543],10.2 ± 0.071
9,ATCAAAAATGTTATATATATATATATATATATATAT [TGCATGCA_negctrl_site71],10.2 ± 0.45
10,TAAAAAATTTTATATTCACACACATATATATATATA [CACACA_site8109],10.1 ± 0.31
11,TTAATTAAGAAACACACACACATATATATATATATT [CACACA_site2290],8.67 ± 0.42
12,GTATGTTTGTTATGCACACAAATGCATCTTATTTCC [CACACA_site2690],8.96 ± 0.28
13,TTTTAATTTAAAAATTAATTTATATATATATATATA [TGCATGCA_negctrl_site447],10.3 ± 1
14,TTTCATTAATCTAATAGTACAGAAAATTGAGAAAAA [XGTACX_site8395],8.72 ± 0.34
15,TTTTTTTTTTTTGTCACACATATGGAATATATCTAT [CACACA_site5899],8.54 ± 0.54
16,ATATATTTATTTATATGTACATATTATATATTATAG [XGTACX_site3371],8.55 ± 0.35
17,TCGAACATTAACATAACACACATATAGATTTATATA [CACACA_site7380],8.29 ± 0.42
18,TAATAATAGTAAATATGTACATATATATATATATAG [XGTACX_site4602],8.73 ± 0.3
19,AAAGATACTTTCCTCAAACACACAAAACTATACAAC [CACACA_site1475],8.79 ± 0.45
20,TATATATATATTTATACACACACATATATTTATATA [CACACA_site8054],9.47 ± 0.071
21,TTACTACTATATTATACACACATATATATATATATA [CACACA_site2621],10.3 ± 0.23
22,TTCTGTCAATATGCTTGTACGAAATATTTCGTAATT [XGTACX_site3182],8.87 ± 0.4
23,ATATATCTACATATATGTACATATATGTATATGTAT [XGTACX_site5432],8.41 ± 0.2
24,AATATACAAAATAAATAAAATATATATATATATATA [CACACA_negctrl_site216],10.2 ± 0.28

# Reference: the supplement of paper PMC11417369
